Results reported in the supplement of paper PMC9588786.
Several values for one entry are separate records, joined by “and”; a condition that tells them apart may be missing. Equal entries are not always repeated. ± gives the standard deviation of the averaged measurements.

System: HT-1080
Assay: relative cell viability with RSL3 co-treatment (fraction of control); higher = stronger protection from RSL3-induced ferroptosis (higher viability)
Conditions: 10 µM
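Further: viability read as CCK-8 absorbance at 450 nm in cells co-exposed to the GPX4 inhibitor RSL3, relative to a 0.01% DMSO vehicle control.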

Row | SMILES | relative cell viability
1 | O=C(NCCO)c1cccc(-c2cc(Nc3ccc(OC(F)(F)F)cc3)ncn2)c1 | 0.713 ± 0.13
2 | CNC(=O)c1cc(Oc2ccc(NC(=O)Nc3ccc(Cl)c(C(F)(F)F)c3)cc2)ccn1 [Sorafenib] | 0.693 ± 0.14
3 | CNc1nc(-c2ccc3c(N)n[nH]c3c2)cc(N2C[C@@H](C(=O)NC3CCCCC3)CC[C@H]2C)n1 | 0.647 ± 0.13
4 | COc1cc2nccc(Oc3ccc(NC(=O)C4(C(=O)Nc5ccc(F)cc5)CC4)cc3)c2cc1OC [Cabozantinib malate (XL184)] | 0.8 ± 0.017
5 | Cc1ccccc1CN1C2=NCCN2C(=O)C2=C1CCN(Cc1ccccc1)C2 [TIC10 Analogue] | 0.62 ± 0.079
6 | COC(=O)c1ccc2c(c1)NC(=O)/C2=C(\Nc1ccc(N(C)C(=O)CN2CCN(C)CC2)cc1)c1ccccc1 [Nintedanib (BIBF 1120)] | 0.9 ± 0.12
7 | CCN(CC)CCCC(C)Nc1ccnc2cc(Cl)ccc12 (centres undefined) [Chloroquine Phosphate] | 0.817 ± 0.12
8 | Cc1cc(NC(=O)c2cccc(NC(=O)/C=C/CN(C)C)c2)ccc1Nc1nccc(-c2cccnc2)n1 | 0.407 ± 0.086
9 | CN(C)S(=O)(=O)c1ccc2c(c1)/C(=C/c1cc3c([nH]1)CCCC3)C(=O)N2 | 0.727 ± 0.081
10 | CNC(=O)Nc1ccc(-c2nc(N3CC4CCC(C3)O4)c3cnn(C4CCC5(CC4)OCCO5)c3n2)cc1 | 0.483 ± 0.14
11 | CC1=C(C(=O)Nc2cc3cn[nH]c3cc2F)C(c2ccc(C(F)(F)F)cc2)CC(=O)N1 (centres undefined) | 0.883 ± 0.084
12 | COc1cccc(-c2cc(=O)c3ccccc3o2)c1N | 0.717 ± 0.064
13 | O=c1ncn2nc(Sc3ccc(F)cc3F)ccc2c1-c1c(Cl)cccc1Cl | 0.5 ± 0.14
14 | O=C1NC(=O)C(c2ccccc2[N+](=O)[O-])=C1Nc1ccc(O)c(Cl)c1 | 0.847 ± 0.031
15 | C=CCc1ccc(O)c(-c2ccc(O)c(CC=C)c2)c1 [Honokiol] | 0.85 ± 0.04
16 | O=C(/C=C/c1ccc2ccccc2n1)c1ccncc1 | 0.64 ± 0.075
17 | CS(=O)(=O)N1CCN(Cc2cc3nc(-c4cccc5[nH]ncc45)nc(N4CCOCC4)c3s2)CC1 [Pictilisib (GDC-0941)] | 0.547 ± 0.11
18 | O=C(c1cccc(Cl)c1F)N1CCN(Cc2cccc(Nc3nccs3)n2)CC1 | 0.573 ± 0.049
19 | COc1ncc(-c2ccc3nccc(-c4ccnnc4)c3c2)cc1NS(=O)(=O)c1ccc(F)cc1F | 0.24 ± 0.14
20 | Cc1c(CN2CCN(C(=O)[C@H](C)O)CC2)sc2c(N3CCOCC3)nc(-c3cnc(N)nc3)nc12 [Apitolisib (GDC-0980, RG7422)] | 0.47 ± 0.09

Row | SMILES | relative cell viability
21 | NC(=O)Nc1sc(-c2ccc(F)cc2)cc1C(N)=O | 0.87 ± 0.046
22 | CO[C@H]1C[C@@H]2CC[C@@H](C)[C@@](O)(O2)C(=O)C(=O)N2CCCC[C@H]2C(=O)O[C@H]([C@H](C)C[C@@H]2CC[C@@H](OCCO)[C@H](OC)C2)CC(=O)[C@H](C)/C=C(\C)[C@@H](O)[C@@H](OC)C(=O)[C@H](C)C[C@H](C)/C=C/C=C/C=C/1C [Everolimus (RAD001)] | 0.607 ± 0.13
23 | O=c1[nH]nc(Sc2ncc([N+](=O)[O-])s2)n1-c1ccc2c(c1)OCCO2 | 0.533 ± 0.045
24 | O=C(NCc1ccccc1)c1csc(Nc2ccncn2)n1 [Thiazovivin] | 0.557 ± 0.24
25 | NC1(c2ccc(-c3nc4ccn5c(=O)[nH]nc5c4cc3-c3ccccc3)cc2)CCC1 | 0.467 ± 0.1
26 | COc1ccccc1-c1cc(Nc2cccc(CS(N)(=O)=O)c2)ncn1 | 0.613 ± 0.095
27 | CCN(C)S(=O)(=O)Nc1ccc(F)c(C(=O)c2c[nH]c3ncc(-c4cnc(C5CC5)nc4)cc23)c1F | 0.71 ± 0.017
28 | O=C(c1ccc(F)c(F)c1Nc1ccc(I)cc1F)N1CC(O)([C@@H]2CCCCN2)C1 [Cobimetinib (GDC-0973, RG7420)] | 0.797 ± 0.032
29 | CC(C)(C)c1ccc(S(=O)(=O)/C=C/C#N)cc1 | 0.707 ± 0.015
30 | CCC[C@H](NC(=O)/C(C#N)=C/c1cccc(Br)n1)c1ccccc1 [Degrasyn (WP1130)] | 0.793 ± 0.064
31 | Cc1cc2c(F)c(Oc3ncnn4cc(OC[C@@H](C)O)c(C)c34)ccc2[nH]1 | 0.753 ± 0.078
32 | CC(C)(O)CNc1ncc(-c2ccnc(Nc3ccnc(Cl)c3)n2)c(CC2CC2)n1 | 0.503 ± 0.031
33 | O=C1NC(=O)[C@@H](c2cn3c4c(cccc24)CCC3)[C@@H]1c1c[nH]c2ccccc12 [Tivantinib (ARQ 197)] | 0.64 ± 0.085
34 | O=C(Nc1nc2cccc(-c3ccc(CN4CCS(=O)(=O)CC4)cc3)n2n1)C1CC1 [Filgotinib (GLPG0634)] | 0.687 ± 0.035
35 | CC(C)Nc1cc(-c2c[nH]c(C(=O)N[C@H](CO)c3cccc(Cl)c3)c2)c(Cl)cn1 | 0.753 ± 0.076
36 | CO[C@H]1C[C@@H]2CC[C@@H](C)[C@@](O)(O2)C(=O)C(=O)N2CCCC[C@H]2C(=O)O[C@H]([C@H](C)C[C@@H]2CC[C@@H](OP(C)(C)=O)[C@H](OC)C2)CC(=O)[C@H](C)/C=C(\C)[C@@H](O)[C@@H](OC)C(=O)[C@H](C)C[C@H](C)/C=C/C=C/C=C/1C [Ridaforolimus (Deforolimus, MK-8669)] | 0.847 ± 0.14
37 | C[C@@H]1CCN(C(=O)CC#N)C[C@@H]1N(C)c1ncnc2[nH]ccc12 | 0.75 and 0.64
38 | CNC(=O)c1cc(Oc2ccc(NC(=O)Nc3ccc(Cl)c(C(F)(F)F)c3)c(F)c2)ccn1 [Regorafenib (BAY 73-4506)] | 0.483 ± 0.086
39 | N[C@@H]1CCCN(c2c(/C=C3\SC(=O)NC3=O)cccc2-c2ccccc2)C1 | 0.697 ± 0.13
